# Hits are enriched below; roughly 21% of the tested compounds scored in any of these assays.
# CHX counter: Cycloheximide Counterscreen for Small Molecule Inhibitors of Shiga Toxin; cell reporter, cycloheximide protein synthesis inhibition counterscreen; max response, %; 300,000 tested, 12% active; AID 2314, 2010; in the data active = max response mostly above about 13%, no sharp cut-off; inactive = mostly below about 14%; note: read at 38.3 µM for the half of the compounds with a filed dose
# Pf growth 96h: Primary qHTS for delayed death inhibitors of the malarial parasite plastid, 96 hour incubation; P. falciparum luciferase reporter growth, 96 h; Potency, µM (titrated, usually from 28.7 µM), actives largely listed as inhibitors; 320,000 tested, 6.9% active
#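 Readout is luminescence from an integrated firefly luciferase in P. falciparum. Red cells, 2% hematocrit and 0.05% parasitemia final, were cultured with compound through two parasite generations (96 hours) at 37 C, 5% CO2.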
# NS1 inh: qHTS Assay for Inhibitors of Influenza NS1 Protein Function | Potency, µM (series often up to 46.1 µM) | AID 2326, 2010 | 270,000 tested, 0.4% active; calls by dose curve; note: actives are rising curves; nearly all actives have a fitted effect of over 50% in size
#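 Compounds were scored for reversing the slow growth caused by influenza A NS1 in S. cerevisiae, measured by optical density at 600 nm. Assay medium contained 2% galactose at pH 6.0; NS1-free yeast of the same strain were the positive control.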
# SARS PLpro yeast: qHTS of Yeast-based Assay for SARS-CoV PLP; S. cerevisiae expressing SARS-CoV PLpro, growth rescue; AID 485353, 2010; Potency, µM (series often up to 32.9 µM), usual class: activators; 330,000 tested, 0.19% active; calls by dose curve; note: nearly all actives have a fitted effect of over 55% in size
# Pf growth 48h: Primary qHTS for delayed death inhibitors of the malarial parasite plastid, 48 hour incubation. P. falciparum luciferase growth in erythrocytes, 48 h. Potency, µM (highest dose often 28.7 µM), most hits filed as inhibitors. 310,000 tested, 5.9% active
#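 Parasite viability was followed by luminescence of a genomically integrated firefly luciferase. Cultures held 0.1% parasitemia at 2% hematocrit (final), incubated under 5% CO2 at 37 C.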
# Shiga inhibitor: A qHTS for Small Molecule Inhibitors of Shiga Toxin; Vero cells, Shiga toxin protein synthesis inhibition reporter; inhibition, % at 38.7 µM; 290,000 tested, 9.2% active; AID 2315, 2010; in the data active = inhibition mostly above about 28%, no sharp cut-off; inactive = mostly below about 43%
# Numbers stand for hits; – = inactive; ? = inconclusive; · = not tested or not shown; ! = repeats disagree; [ ] = dose if it differs, or a comment. Unless noted, calls come from the whole dose curve; as a rule, active = well fitted inhibition curve with a large enough effect; inconclusive = small, poorly fitted or top-dose-only effect, or another doubt; inactive = no such curve, though single readings can be large or run the other way.
SMILES,CHX counter,Pf growth 96h,NS1 inh,SARS PLpro yeast,Pf growth 48h,Shiga inhibitor
O=[N+]([O-])C(=C1SCCS1)C(=C(Cl)Cl)N1CCCCC1,–,–,·,–,–,–
CCOC(=O)N1CCN(Cc2nc3cc(NC(=O)c4cccs4)ccc3n2CC)CC1,24.7,–,–,–,2.94µM,–
COC(=O)c1ccccc1S(=O)(=O)NCc1nc2nc(C)cc(C)n2n1,–,13µM,–,–,–,–
Cc1ccc(-c2cc(-c3ccccc3O)nc(N/N=C/c3cccnc3)n2)cc1,–,0.029µM,–,–,?,–
COc1cccc(NCc2cc(=O)oc3cc(-c4ccccc4)c(O)cc23)c1,26.8,?,–,–,?,61.6
CCOc1ccc(-c2n[nH]c(=S)o2)cc1,20.5,–,·,–,–,–
COc1ccc(C(=O)OCC(=O)NC(=O)NCc2ccccc2)cc1[N+](=O)[O-],·,–,·,–,–,·
O=C(CSc1cccc2cccnc12)Nc1ccc(S(=O)(=O)N2CCOCC2)cc1,–,–,?,–,12µM,–
Cc1ccc(S(=O)(=O)c2c(C)cc(-c3ccccc3)[nH]c2=O)cc1,–,–,–,–,–,–
COc1ccc(NC(=O)c2cccc(Oc3ccccc3)c2)cn1,33.1,–,–,–,–,81.1
CN(C)c1nc(-c2ccccc2)c2cnn(Cc3ccccc3)c2n1,–,?,–,–,·,–
CC(c1nc2ccccc2c(=O)[nH]1)N(C)c1ccc2ccccc2c1 (stereo unspecified),–,15µM,–,–,6.6µM,–
CC(=O)OCc1nc2ccccc2s1,29.3,–,–,–,–,91.7
CCN(Cc1ccccc1)C(c1ccc(C)cc1)c1nnnn1C(C)(C)CC (stereo unspecified),–,–,–,–,13µM,–
Brc1ccc(-c2nc(-c3ccccc3)no2)o1,59,·,–,–,–,104
COc1cc2ncnc(NCc3ccc(F)cc3)c2cc1OC,–,10µM,–,–,·,–
CN1CCC(=NOc2ccc([N+](=O)[O-])cc2)CC1,34.3,–,–,–,–,94.6
CCOC(=O)CSc1cccc2cccnc12,–,–,–,–,?,53
Nc1c(C(=O)N2CCOCC2)sc2nc3c(cc12)CCCC3,17.6,–,–,–,–,–
COCC(C)NC(=O)CSc1ncnc2sc(-c3ccccc3)cc12 (stereo unspecified),–,–,–,–,–,–
CCOC(=O)c1sc(NC(=O)CSc2nnc(-c3ccc(OC)cc3)n2CCOC)nc1C,–,13.1µM,–,–,?,–
Cc1occc1C(=O)N/N=C/c1ccc2c(c1)OCO2,25.9,–,–,–,–,67.2
CSc1nc(N)nc2c1ncn2CC(=O)NCCCN1CCCC1=O,·,·,·,–,·,·
CCCC1(CCC)NC(=O)N(CC(=O)Nc2ccc(Cl)c(S(=O)(=O)N3CCOCC3)c2)C1=O,·,·,·,–,·,·
CC(=O)c1ccc(OCCn2cnc3ccccc32)cc1,–,–,–,–,–,–
SMILES,CHX counter,Pf growth 96h,NS1 inh,SARS PLpro yeast,Pf growth 48h,Shiga inhibitor
Cc1ccc(CNc2ncnc3ccc(-c4c(C)noc4C)cc23)o1,–,·,·,·,·,–
COC(=O)C1=CNC=C(C(=O)OC)C1c1cccc(OC)c1,–,–,–,–,?,–
CCCCn1c(N)c(N(CCOC)C(=O)C2CCN(S(=O)(=O)c3ccccc3)CC2)c(=O)[nH]c1=O,·,–,·,–,–,·
O=C1CC(c2ccccc2)CN1C(=O)c1ccccc1 (stereo unspecified),16,–,–,–,–,–
Cc1cc(C)cc(N(CCC#N)C(=O)CSc2n[nH]c(N)n2)c1,·,–,·,–,–,·
CCNC(=S)Nc1ccccc1-c1ccccc1,–,–,–,–,?,–
Cc1ccccc1C(=O)Nc1ccnn1C1CCN(Cc2cnn(C)c2)CC1,–,–,–,–,–,–
Cc1cccc(Oc2coc3cc(OC(=O)c4cncc(Br)c4)ccc3c2=O)c1,–,–,–,–,–,–
CCOc1ccc(-c2csc3ncn(-c4ccc(OC)cc4)c(=O)c23)cc1,–,–,–,–,?,–
CCOc1ccc(C(=O)Nc2cccc(C(=O)O)c2C)cc1Cl,31,–,–,–,–,66
COC(=O)c1ccc(-c2noc(CN(Cc3ccncc3)CC3CCCO3)n2)cc1 (stereo unspecified),–,–,–,–,?,–
O=S(=O)(c1ccc(Br)s1)N1CCC2(CC1)OCCO2,–,?,–,–,–,–
COc1ccc(C(=O)NCCc2ccc(F)cc2)cc1OC,27,–[5.75 µM],–,–,–,–
Cn1cc(Br)c(C(=O)Nc2ncc(Br)s2)n1,36,–,–,–,–,–
Cc1ccc(N2CCN(C3=NC(=O)/C(=C\c4cn[nH]c4-c4ccccc4)S3)CC2)cc1,–,?,–,–,5.86µM,–
CCCCCn1c(=O)[nH]c2cc(C(=O)NCCCN3CCCCC3)ccc2c1=O,–,·,–,–,9.3µM,–
CCOc1ccccc1NC(=O)CN1C(=O)C(C)SC(C)C1=O (stereo unspecified),–,?,·,–,?,–
COc1ccc(CN2C3CCCC2CC(NC(=O)Nc2ccccc2C)C3)cc1 (stereo unspecified),–,?,–,–,?,–
CC(OC(=O)c1ccc2c(=O)n3c(nc2c1)CCC3)C(=O)Nc1ccc(C(N)=O)cc1 (stereo unspecified),·,–,·,–[6.58 µM],–,·
COc1cccc(/C=C(/C(=O)OCC(=O)NC2CCCC(C)C2C)c2ccccc2)c1 (stereo unspecified),–,?,–,–,13µM,–
COC(=O)[C@@]12CCCCN1[C@H](c1ccc(-c3ccccc3)cc1)[C@H]1C(=O)N(C)C(=O)[C@H]12,·,–,·,–,–,·
C(=N/n1c2ccccc2c2ccccc21)/c1ccco1,–,·,–,–,–,–
O=C(COC(=O)c1cccs1)Nc1ccccc1[N+](=O)[O-],–,–,–,–,–,–
Cc1ccccc1-n1nc2c(c1NC(=O)c1cc3ccccc3o1)CS(=O)(=O)C2,·,–,·,–,?,·
